High-throughput results: PubChem BioAssay, National Center for Advancing Translational Sciences (NCATS)
D2 ag-1 = agonists of human D2 dopamine receptor (beta-arrestin). DiscoveRx PathHunter D2 beta-arrestin, luminescence, 90 min; 100% = 57 uM dopamine signal. activation, % (concentration not given with the values). AID 624465. actives 0.084% (n = 360,000). P14416; in the data active means activation above about 40%; inconclusive means between about 15% and that limit
Target sequence (P14416 whole entry, looked up): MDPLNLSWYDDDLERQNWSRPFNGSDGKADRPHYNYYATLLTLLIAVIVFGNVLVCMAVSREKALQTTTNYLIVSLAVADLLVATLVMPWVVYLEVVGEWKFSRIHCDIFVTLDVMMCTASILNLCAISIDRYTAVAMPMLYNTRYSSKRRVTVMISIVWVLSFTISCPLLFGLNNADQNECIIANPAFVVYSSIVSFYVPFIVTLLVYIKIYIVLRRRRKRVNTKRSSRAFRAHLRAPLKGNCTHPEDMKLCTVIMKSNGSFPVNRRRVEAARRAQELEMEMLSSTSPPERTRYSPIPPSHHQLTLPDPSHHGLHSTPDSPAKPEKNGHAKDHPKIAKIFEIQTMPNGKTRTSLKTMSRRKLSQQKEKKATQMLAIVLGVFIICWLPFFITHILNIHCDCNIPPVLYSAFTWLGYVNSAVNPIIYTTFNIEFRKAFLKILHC
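Agonist mode: compounds alone added to overnight-plated D2 PathHunter cells for 90 min at 37 C, with 57 uM final dopamine (EC100) defining full response. Beta-arrestin recruitment detected by chemiluminescent reagent, read after 1 h at ambient temperature.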
D2 ag-2 = agonists of human D2 dopamine receptor. HEK293 T-REx D2 cells, calcium flux agonist mode. activation, % at 2 µM. AID 485358. actives 0.53% (n = 340,000);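 active means activation over 3 SD above normal in the single-dose calcium agonist read, cut at about 30% in these data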
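Tetracycline-induced HEK293 T-REx cells with force-coupled D2 receptor, plated overnight at 30 C, loaded with no-wash calcium dye. After a 10 s baseline, compound was pin-added and calcium flux read kinetically for 180 s; calcium rises flagged agonists.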
D2 antagonist = D2 dopamine receptor (human) antagonism. actives 2% (n = 340,000). inhibition, % at 10 µM. HEK293 TREx D2 cells, calcium flux, dopamine EC80. P14416; in the data active means inhibition above about 30%; inactive means below that, where a call was filed
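HEK293 T-REx D2 cells, tet-induced, calcium dye no-wash. Cpd pintool add, 180 s kinetic, then EC80 DA, 180 s kinetic. Ca flux read.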
D2 PAM-1 = D2 dopamine receptor (human) potentiation | P14416 | actives 0.34% (n = 340,000) | HEK293 T-REx D2, calcium flux, EC20 dopamine potentiation | potentiation, % at 10 µM;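 active means potentiation over 3 SD above the plate norm, cut at about 30% in these data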
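Potentiation of an EC20 dopamine calcium response is measured in a force-coupled, tetracycline-inducible Hek293 Trex D2 line. Compound-only kinetic reads over 180 s flag agonists before dopamine addition.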
D2 PAM-2 = positive allosteric modulators of human D2 dopamine receptor. P14416. DiscoveRx D2 beta-arrestin cells, luminescence, 90 min; 100% = 57 uM dopamine signal. potentiation, % (test concentration not listed). actives 0.23% (n = 360,000). AID 624464; in the data active means potentiation above about 50%; inconclusive means mostly about 30% to 49%
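PathHunter beta-arrestin assay in DiscoveRx D2 cells. Compounds were added with an EC20 of dopamine (50 nM final) for 90 min at 37 deg C. Luminescence was read 1 h after detection reagent, with 57 uM dopamine as the EC100 control.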
Hits are given with their value; i = inactive; ? = inconclusive; nt = no result shown. This is a sample that favours compounds with a hit; in the whole collection about 2.4% have one here.

SMILES	D2 ag-1	D2 ag-2	D2 antagonist	D2 PAM-1	D2 PAM-2
CC(=O)[C@@]1(O)CC[C@H]2[C@@H]3CCC4=CC(=O)CC[C@]4(C)[C@H]3[C@@H](O)C[C@@]21C	i	i	i	i	i
O=C(CCSCCC(=O)NCc1ccccc1)NCc1ccccc1	i	i	i	i	i
CCOC(=O)c1c(C)[nH]c(C)c1S(=O)(=O)N1CCCC(C(=O)Nc2ccc(C)c(N(C)C)c2)C1 (stereo not drawn)	nt	i	nt	i	nt
CCCCNC(=O)c1sc(=S)n2c1[nH]c(=O)c1ccccc12	i	i	33	i	i
Cc1cccc(C(=O)NC2CC3CCCC(C2)N3Cc2ccccc2)c1 (stereo not drawn)	i	i	81	i	i
O=C(CSC1=Nc2ccccc2N=C(c2ccc(F)cc2)C1)NCc1ccccc1	nt	i	nt	i	nt
COc1ccc(Cl)c(N2CCN(CCCNC(=O)Nc3ccc(C)cc3)CC2)c1	i	i	36	i	i
Cc1cc(C)cc(N=c2c([N+](=O)[O-])nn(-c3ccc(Cl)cc3)n2O)c1	i	i	i	i	?
Cc1ccc(-c2c[n+](Cc3ccc(Cl)c(Cl)c3)c3n2CCC3)cc1	i	i	30	i	i
COc1cc2c(cc1OC)C(=Cc1ccc(N(C)C)cc1)C=C2	i	nt	nt	nt	i
CCN(CC)C(=O)Cn1c(=O)n(CCCCCC(=O)NCc2ccc3c(c2)OCO3)c(=O)c2sccc21	nt	i	nt	i	nt
CCCCCCOC(=O)C(C#N)c1nc2ccccc2nc1N1CCCCC1 (stereo not drawn)	i	i	i	35	i
COc1cccc(C(=O)NC2CC3CCCC(C2)N3Cc2ccc(C)cc2)c1 (stereo not drawn)	i	i	77	i	i
CCOc1ccc(CCNC(=O)Cn2c(C)c3cnn(-c4ccccc4)c(=O)c3c2C)cc1	nt	i	nt	i	nt
COc1ccc(Cn2nnc3c(=O)[nH]c(C4CCN(C(=O)c5ccc(C)cc5)CC4)nc32)cc1OC	nt	i	nt	i	nt
Cc1ccc(CNCC2CCCO2)o1 (stereo not drawn)	i	i	i	i	i
COc1ccc(Cc2nn3c(Cn4nnc5ccccc54)nnc3s2)cc1	i	i	39	i	i
CNC(=O)c1nn(-c2ccccc2)ccc1=O	i	i	i	i	i
CCOc1ccccc1NC(=O)CSc1nnc2c(CC)c(C)nc(N)n12	i	i	35	nt	i
CC(C)(C)NC(=O)C(c1ccco1)N(C(=O)c1csnn1)c1ccccc1 (stereo not drawn)	i	i	i	36	i
CN1/C(=C\C=C2/SC(=S)N(CC(=O)O)C2=O)C(C)(C)c2ccccc21	i	97	i	i	i
O=C(NC1CC2CCCC(C1)N2Cc1cccs1)N1CCOCC1 (stereo not drawn)	i	nt	nt	nt	i
O=C(O)c1cccc2c1C(=O)c1cc([N+](=O)[O-])cc([N+](=O)[O-])c1-2	74	nt	nt	nt	i
Cc1ccc(CN(C(=O)COc2c(C)cccc2C)C2CCS(=O)(=O)C2)o1 (stereo not drawn)	nt	i	nt	i	nt
COC(=O)c1ccc(OCC(O)CN2C(=O)c3ccccc3C2=O)cc1 (stereo not drawn)	i	38	i	i	i
SMILES	D2 ag-1	D2 ag-2	D2 antagonist	D2 PAM-1	D2 PAM-2
O=C(CSCc1ccccc1Br)N/N=C/c1ccc2c(c1)OCO2	i	i	i	i	i
Cc1nc2ccc(NC(=O)c3cc([N+](=O)[O-])cc([N+](=O)[O-])c3Cl)cc2s1	i	i	i	i	62.7
N/C(=N\OC(=O)c1cccs1)c1cccc([N+](=O)[O-])c1	42	i	i	i	69
CCc1nn(CC(=O)NCCCN2CCc3ccccc3C2)c(=O)c2cc3sccc3n12	i	i	79	i	i
COCCN1Cc2cccc(C(=O)Nc3ccc(C)cc3)c2C1=O	i	i	41	i	i
CCCCOc1ccc(C2c3c(oc4ccccc4c3=O)C(=O)N2c2nc(C)c(C(=O)OCC)s2)cc1OC (stereo not drawn)	nt	i	nt	i	nt
Cc1ccn2c(NC3CCCCC3)c(C)nc2c1	i	i	34.6	i	i
COc1ccc(C(CNC(=O)COc2ccc(C)cc2)N2CCCCC2)cc1 (stereo not drawn)	nt	i	nt	i	nt
COc1ccc(NS(=O)(=O)c2cc(NC(=O)CCNC(C)=O)ccc2N2CCCCC2)cc1	i	i	36.8	i	i
COC(=O)C1=C(C(=O)OC)C(C(=O)OC)C(C(=O)OC)C(C(=O)OC)(C(=O)OC)C(C(=O)OC)=C1C(=O)OC (stereo not drawn)	i	nt	nt	nt	i
O=C(Nc1cccc(Cl)c1)NC1CC2CCC(C1)N2Cc1cccs1 (stereo not drawn)	i	i	73	i	i
O=c1c2ccccc2nc2n1CC/C2=C/N1CCN(c2cccc(C(F)(F)F)c2)CC1	i	i	48.3	i	i
CCOC(=O)c1cc2n(c1/N=C/N(C)C)-c1ccccc1C2=O	i	35.6	i	i	i
Cc1ccc(CSc2nc(N)cc(=O)[nH]2)cc1	i	i	30	i	i
N/C(=N\OC(=O)c1ccccc1)c1ccncc1	i	i	i	i	i
Cc1cc(F)c(F)c(C(=O)N2CCCCC2C)c1Cl (stereo not drawn)	i	i	i	i	i
CC1CN(C(=O)CCC(=O)NCCCN2CCN(Cc3ccccc3)CC2)c2cc(Cl)ccc2O1 (stereo not drawn)	i	i	37.1	i	i
CCCCc1nn2c(=O)cc(COC(=O)C3CCCCC3)nc2s1	nt	i	nt	i	nt
CC(OC(=O)c1cccnc1SCc1cc(=O)n2ccccc2n1)c1ccccn1 (stereo not drawn)	i	i	i	30	i
Cc1nn(C)c2ncc(C(=O)c3ccccc3O)cc12	i	i	48	i	i
CCN(C(=O)c1nn(-c2ccc(OC)cc2)c(=O)c2c1c1ccccc1n2C)c1ccc(OC)cc1	i	i	i	i	i
CC(=O)c1cccc(NC(=O)N[C@@H](CC(C)C)C(=O)O)c1	i	i	33	i	i
O=S(=O)(NCCc1csc(-c2ccc(F)cc2)n1)c1ccc(Cl)cc1	nt	i	nt	i	nt
CCn1c(COc2ccccc2)nnc1SCC(=O)c1cccc([N+](=O)[O-])c1	i	i	i	35	i
Brc1ccccc1OCCCCCN1CCCC1	nt	i	i	i	nt
SMILES	D2 ag-1	D2 ag-2	D2 antagonist	D2 PAM-1	D2 PAM-2
C[C@@H]1CN([C@@H](C)CO)C(=O)c2cc(-c3ccccc3F)cnc2O[C@H]1CN(C)Cc1cccc(F)c1	i	nt	nt	nt	i
Cn1cc(-c2nnnn2-c2ccc(Cl)cc2)c(=O)c2ccccc21	i	i	i	i	i
CCOc1ccc(-n2c(C)nc3cc(C(=O)NC4CCCC4)ccc32)cc1	nt	i	nt	i	nt
CSc1cccc(NC(=O)CN2C(=O)COc3ccc(Cl)cc32)c1	nt	i	nt	i	nt
Brc1ccccc1OCCCCN1CCCCC1	i	i	76	i	i
Cc1ccc(CN2CCN(Cc3cccn3-c3ccccn3)CC2CCO)cc1 (stereo not drawn)	i	i	i	i	i
CC(=O)C(=Nc1ccccc1Cl)NNc1ccc(Cl)cc1	?	i	i	34	?
COc1ccc(C2CC(c3ccc(Cl)cc3)Nc3nc(NC(=O)c4ccco4)nn32)cc1 (stereo not drawn)	i	i	i	i	i
